The full ranking holds about 4,100 sequences; the median of “RBNS R-value (6-mer enrichment in protein-bound RNA vs input library)” is about 0.99, and the highest 2% start at about 1.4. This excerpt belongs to a sample that is enriched for the highest values.
System: PfIESI-1 RRM domain (Plasmodium falciparum ortholog aa 875-1232, GST fusion)
Experiment: RBNS R-value (6-mer enrichment in protein-bound RNA vs input library) (ratio); higher = stronger binding preference; the methods of the paper give 50 / 100 / 500 nM protein instead
Method: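 RNA Bind-n-Seq: recombinant GST-tagged IESI-1 RRM domain was incubated at room temperature with a random 40-nt in vitro transcribed RNA library at 250, 500 or 1000 nM protein. Bound RNA was pulled down on glutathione beads and sequenced. R-value is the enrichment of each 6-mer in the bound RNA relative to the input library. Each 6-mer sits inside the random 40-mer context, not as an isolated oligo. Values are replicate 1 only.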

Sequence	RBNS R-value (protein concentration: 250 nM)	RBNS R-value (protein concentration: 500 nM)	RBNS R-value (protein concentration: 1000 nM)
GCAGGU	1.01	0.998	1.07
GCCCGU	1.17	1.07	1.13
AGCGUA	0.911	0.94	0.898
CGAGAA	1.52	1.53	1.43
AGGAUG	1.1	1.1	1.12
GAUUCA	1.44	1.56	1.35
GCCUCA	0.982	0.946	1.02
GGUACC	1.07	1	1.08
UCUGAA	0.982	1.05	1.03
CCUGAA	1.17	1.17	1.18
AGAUUU	1.17	1.26	1.16
CAGAUA	0.988	1.03	0.99
CCGAGC	1.29	1.16	1.24
CUCAGG	1.03	1.04	1.09
GAAAAC	1.2	1.32	1.24
GAUAGC	1.44	1.48	1.3
GAUUUC	1.71	1.74	1.52
AGAUGU	1.06	1.13	1.05
AAUUUG	1.08	1.18	1.11
CAUUGA	1.33	1.37	1.22
CCCGGU	1.22	1.12	1.21
GGUCGG	0.934	0.838	0.968
CAUGCA	0.934	0.914	0.92
UGACCG	1.04	1.02	1.07

Sequence	RBNS R-value (protein concentration: 250 nM)	RBNS R-value (protein concentration: 500 nM)	RBNS R-value (protein concentration: 1000 nM)
AAUGCU	0.913	0.938	0.914
GCACCC	1.5	1.26	1.33
GUGAAA	1.01	1.12	1.09
GAUGUU	1.47	1.53	1.31
AUUGAG	1.07	1.1	1.04
CUCCCU	0.934	0.873	0.909
AGAUGA	1.49	1.55	1.34
UGAAAA	1.16	1.3	1.22
CCUGAG	1.47	1.26	1.34
CGGAUG	1.03	0.978	1.02
AUGAUG	3.17	3.42	2.39
CCCGAA	1.44	1.33	1.35
UACACG	0.894	0.857	0.867
GAAUGA	1.47	1.55	1.36
UGCUAU	0.951	0.947	0.896
CCUGCG	1.1	1.05	1.1
GCGAUG	1.37	1.39	1.28
GAUGUG	1.53	1.65	1.36
AACCAA	0.985	1.04	1.01
GUAUUG	0.976	0.938	0.944
CUACAU	0.824	0.777	0.777
GAUUAC	1.36	1.48	1.29
UAUGAA	0.854	0.932	0.895
CAUGUC	0.881	0.88	0.921

Sequence	RBNS R-value (protein concentration: 250 nM)	RBNS R-value (protein concentration: 500 nM)	RBNS R-value (protein concentration: 1000 nM)
ACGAUG	1.33	1.38	1.21
CUCCUA	0.889	0.834	0.858
UGAGAC	1.16	1.17	1.15
CAUGUG	0.924	0.964	0.964
CUUUGU	0.825	0.805	0.863
CAUCAC	0.917	0.894	0.935
AGGGAG	1.09	1.11	1.06
UGUGAG	0.948	1	1.06
GCCCCU	1.04	0.964	1.02
ACUGAC	1.04	1.03	1.04
AUCCUA	0.949	0.898	0.9
UGAUGU	2.5	2.78	2.1
UGUCAG	0.921	0.924	0.976
CGAUUA	1.05	1.11	1.04
UUGAGA	1.19	1.22	1.18
AGUCCC	1.01	0.956	1.01
AGAUUA	0.942	1.04	0.964
GGAUAC	1.01	0.991	0.995
GAUUCC	1.51	1.47	1.38
CACGUU	0.886	0.866	0.874
UGAGAG	1.18	1.16	1.19
UAAAUA	0.769	0.893	0.797
CCUUGA	1.46	1.37	1.32
GAUUGU	1.04	1.04	0.998

Sequence	RBNS R-value (protein concentration: 250 nM)	RBNS R-value (protein concentration: 500 nM)	RBNS R-value (protein concentration: 1000 nM)
ACGAUC	0.952	0.918	0.959
GACACU	1.2	1.19	1.14
CCCUGG	1.17	1.09	1.15
GGGGUG	1.1	1.02	1.07
CACCUG	1.41	1.3	1.29
UCUCGA	1.01	1	1.04
AGGUAA	0.909	0.998	0.997
AAUUCC	1.16	1.15	1.16
AGGAUA	0.981	1.03	1.01
CAAUGC	0.943	0.936	0.955
GCUGAC	1.07	1.02	1.07
AAUGAC	1.08	1.1	1.09
AGGACA	1	1.03	1.04
GAUCGC	0.972	0.958	0.975
UCGAGA	1.26	1.23	1.22
CAGAAC	1.11	1.13	1.13
CGUGAG	0.982	0.993	1.05
AUUCUU	1.04	1.06	1.02
GAGGCC	1.15	1.07	1.13
CAAAUC	0.911	0.973	0.983
AAUGCG	0.939	0.968	0.95
CGUGAU	1.56	1.62	1.39
CAAUGA	1.34	1.41	1.24
GAUAGA	1.21	1.3	1.18

Sequence	RBNS R-value (protein concentration: 250 nM)	RBNS R-value (protein concentration: 500 nM)	RBNS R-value (protein concentration: 1000 nM)
ACUGAG	1.08	1.13	1.11
GCUGAG	1.09	1.07	1.1
AGUACG	0.91	0.935	0.91
AUGCGG	1.02	1.01	1.01
UGAUUG	2.38	2.42	1.85
CGAAAA	1.17	1.28	1.23
UCCGUC	0.938	0.878	0.944
GUGAUA	1.31	1.43	1.28
GAUUGG	1.37	1.37	1.25
CCCAGU	1.09	1.03	1.06
GGGACU	1	0.984	1.02
AAUUUC	1.06	1.11	1.05
GAAAAA	1.29	1.48	1.37
CCGAUU	1.34	1.3	1.23
CUGACA	1.13	1.11	1.11
CGGGGU	1.06	1.04	1.07
ACCCCG	1.29	1.16	1.25
UGGAGC	1.03	1	1.02
AAGGUA	0.941	1.01	0.987
AAUAAU	0.738	0.867	0.789
AAAAAU	1.07	1.29	1.16
